# From PubChem BioAssay (EPA / NIEHS)
# Results filed as inconclusive are left out. Active and inactive are the calls of the source. Rule for the calls: active = hit-call score of the fitted dose curve at least 0.9, where 1 is the maximum; inconclusive = response in the unintended direction; inactive = score below 0.9.
# Target: human Opioid Receptor Delta 1 (Opiate D1), OPRD1 (gene 4985) (UniProt P41143)
# Test: NVS_GPCR_hOpiate_D1: NovaScreen (NVS) G Protein-Coupled Receptor Assay for human Opioid Receptor Delta 1 (Opiate D1) (AID 2283280)
# Outline: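 Radioligand displacement on membranes from CHO cells expressing the receptor, read by filter scintillation counting 1 h after dosing. Duplicate single-point screen at 25 uM, then concentration series for actives; loss of signal versus DMSO.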
# Sequence of human Opioid Receptor Delta 1 (Opiate D1), OPRD1 (gene 4985) (P41143 whole entry, looked up): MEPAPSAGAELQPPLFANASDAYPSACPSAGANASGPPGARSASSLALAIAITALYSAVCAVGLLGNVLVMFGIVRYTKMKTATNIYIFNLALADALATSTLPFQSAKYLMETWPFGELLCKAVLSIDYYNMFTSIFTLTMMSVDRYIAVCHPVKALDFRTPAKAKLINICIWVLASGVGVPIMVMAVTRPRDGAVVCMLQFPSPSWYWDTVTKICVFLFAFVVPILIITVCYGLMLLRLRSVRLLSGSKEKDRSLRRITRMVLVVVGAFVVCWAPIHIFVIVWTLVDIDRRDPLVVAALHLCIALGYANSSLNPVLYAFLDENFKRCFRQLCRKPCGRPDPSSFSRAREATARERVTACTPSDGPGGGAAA
SMILES,AC50,outcome
CC[C@H](c1ccc(O)cc1)[C@@H](CC)c1ccc(O)cc1,8.04 µM (active),
CCN(CC)CCNc1ccc(CNC=O)c2sc3ccc(OC)cc3c(=O)c12,,inactive
CCc1nn(C2CCCCC2)c2cc(C3(C#N)CCC(C(=O)O)CC3)ccc12 (configuration not stated),,inactive
CC[C@H](C)[C@@H](C(=O)O)n1sc2ccccc2c1=O,,inactive
Cc1oc(-c2ccccc2)nc1CCOc1ccc(C[C@H](Nc2ccccc2C(=O)c2ccccc2)C(=O)O)cc1,12.8 µM (active),
CCCCCCCCCCCCc1ccccc1S(=O)(=O)O,7.58 µM (active),
CCCOc1sc(C(=O)N2CCC(c3cc(CN)ccc3F)CC2)c(C)c1Br,9.25 µM (active),
CC(=O)NC1(c2cccc(F)c2)CCN(CC[C@@]2(c3ccc(Cl)c(Cl)c3)CN(c3ccccc3)C(=O)CO2)CC1,,inactive
NC(=O)N1C(=O)C(C(=O)c2cc(Cl)cs2)c2cc(F)c(Cl)cc21 (configuration not stated),,inactive

# Target: human Purinergic Receptor P2Y, P2RY1 (gene 5028) (UniProt P47900)
# Test: NVS_GPCR_hPY2: NovaScreen (NVS) G Protein-Coupled Receptor Assay for human Purinergic Receptor P2Y (AID 2283281)
# Outline: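 Cell-free radioligand binding using U937-derived protein, 1 h after dosing, filter-based scintillation counting. Screened in duplicate at 25 uM; actives rerun as concentration-response up to 50 uM; loss of signal versus DMSO.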
# Sequence of human Purinergic Receptor P2Y, P2RY1 (gene 5028) (P47900 whole entry, looked up): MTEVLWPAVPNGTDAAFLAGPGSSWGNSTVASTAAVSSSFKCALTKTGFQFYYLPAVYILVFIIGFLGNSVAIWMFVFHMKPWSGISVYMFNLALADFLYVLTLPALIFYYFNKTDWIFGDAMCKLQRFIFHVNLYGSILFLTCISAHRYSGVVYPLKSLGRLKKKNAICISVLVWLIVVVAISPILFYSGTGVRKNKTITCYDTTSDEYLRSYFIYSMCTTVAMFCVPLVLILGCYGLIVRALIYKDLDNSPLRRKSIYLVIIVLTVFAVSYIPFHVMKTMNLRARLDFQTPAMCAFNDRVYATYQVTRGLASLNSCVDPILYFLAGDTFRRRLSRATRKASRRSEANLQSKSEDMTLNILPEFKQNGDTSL
SMILES,AC50,outcome
CCCCCCCCCCCCc1ccccc1S(=O)(=O)O,12.3 µM (active),
NC(=O)N1C(=O)C(C(=O)c2cc(Cl)cs2)c2cc(F)c(Cl)cc21 (configuration not stated),,inactive
C#C[C@]1(O)CC[C@H]2[C@@H]3CCC4=CC(=O)CC[C@@H]4[C@H]3CC[C@@]21C,,inactive

# Target: human Thromboxane A2 Receptor (TXA2), TBXA2R (gene 6915) (UniProt P21731)
# Test: NVS_GPCR_hTXA2: NovaScreen (NVS) G Protein-Coupled Receptor Assay for human Thromboxane A2 Receptor (TXA2) (AID 2283282);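 note: actives reduce bound radioligand signal relative to DMSO baseline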
# Outline: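 Filter scintillation counting of bound radioligand, human platelet protein, 1 h exposure. Single-concentration duplicates (25 uM) first, concentration-response follow-up for actives. Binding loss scored against DMSO baseline.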
# Sequence of human Thromboxane A2 Receptor (TXA2), TBXA2R (gene 6915) (P21731 whole entry, looked up): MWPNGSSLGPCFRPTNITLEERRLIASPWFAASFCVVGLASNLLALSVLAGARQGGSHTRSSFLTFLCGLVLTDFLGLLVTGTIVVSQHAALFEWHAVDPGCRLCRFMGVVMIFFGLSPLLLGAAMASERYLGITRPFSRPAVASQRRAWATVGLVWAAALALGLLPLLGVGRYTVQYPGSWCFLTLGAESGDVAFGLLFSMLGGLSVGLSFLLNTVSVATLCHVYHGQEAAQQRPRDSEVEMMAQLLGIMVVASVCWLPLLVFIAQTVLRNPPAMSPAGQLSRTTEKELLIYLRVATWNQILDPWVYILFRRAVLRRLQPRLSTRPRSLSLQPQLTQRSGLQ
SMILES,outcome,AC50
Nc1cccc2c(N)cccc12,inactive,
CCCCC(CC)COC(=O)CCCCC(=O)OCc1ccccc1 (configuration not stated),,12.7 µM (active)
CC[C@H](C)[C@@H](C(=O)O)n1sc2ccccc2c1=O,inactive,
Cc1oc(-c2ccccc2)nc1CCOc1ccc(C[C@H](Nc2ccccc2C(=O)c2ccccc2)C(=O)O)cc1,,3.52 µM (active)
CCCCCCCCCCCCc1ccccc1S(=O)(=O)O,,12.1 µM (active)
CCCOc1sc(C(=O)N2CCC(c3cc(CN)ccc3F)CC2)c(C)c1Br,inactive,
CCCCC(CC)COC(=O)CCCCC(=O)OCC(CC)CCCC (configuration not stated),,13.8 µM (active)
C=C(C)C(=O)OCCC(F)(F)C(F)(F)C(F)(F)C(F)(F)C(F)(F)C(F)(F)F,inactive,
NC(=O)N1C(=O)C(C(=O)c2cc(Cl)cs2)c2cc(F)c(Cl)cc21 (configuration not stated),,0.961 µM (active)

# Target: human Vasopressin 1A Receptor (V1A), AVPR1A (gene 552) (UniProt P37288)
# Test: NVS_GPCR_hV1A: NovaScreen (NVS) G Protein-Coupled Receptor Assay for human Vasopressin 1A Receptor (V1A) (AID 2283284)
# Outline: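 Cell-free radioligand displacement on human platelet preparations, 1.5 h incubation, filter-based scintillation counting. Chemicals first tested in duplicate at 25 uM; actives then run in concentration-response up to 50 uM, loss of signal fitted against DMSO.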
# Sequence of human Vasopressin 1A Receptor (V1A), AVPR1A (gene 552) (P37288 whole entry, looked up): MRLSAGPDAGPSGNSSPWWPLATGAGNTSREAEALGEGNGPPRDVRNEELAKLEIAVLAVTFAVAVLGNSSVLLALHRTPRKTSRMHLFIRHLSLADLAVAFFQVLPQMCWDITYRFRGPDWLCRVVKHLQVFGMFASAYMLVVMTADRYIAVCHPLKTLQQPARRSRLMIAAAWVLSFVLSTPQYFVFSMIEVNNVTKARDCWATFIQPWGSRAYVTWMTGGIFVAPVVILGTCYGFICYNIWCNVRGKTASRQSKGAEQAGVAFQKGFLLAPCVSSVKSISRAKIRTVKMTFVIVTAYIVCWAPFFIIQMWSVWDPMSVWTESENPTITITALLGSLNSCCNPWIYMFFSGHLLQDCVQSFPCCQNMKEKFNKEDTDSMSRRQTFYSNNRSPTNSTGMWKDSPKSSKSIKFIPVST
SMILES,outcome,AC50
CCCOc1sc(C(=O)N2CCC(c3cc(CN)ccc3F)CC2)c(C)c1Br,inactive,
N#C[C@@H]1CC(F)(F)CN1C(=O)CNC1CC2CCC(C1)N2c1ncccn1 (some centres not stated),inactive,
CCCCCCCCC(=O)O,,5.76 µM (active)

# Target: mouse Cholecystokinin, CCK1 Receptor (CCKA), Cckar (gene 12425) (UniProt O08786)
# Test: NVS_GPCR_mCCKAPeripheral: NovaScreen (NVS) G Protein-Coupled Receptor Assay for mouse Cholecystokinin, CCK1 Receptor (CCKA) (AID 2283285)
# Outline: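 Radioligand competitive displacement on mouse pancreatic membranes, 2 h incubation; filter-based scintillation counting, loss of signal versus DMSO. Single-concentration screen at 25 uM in duplicate, actives retested in concentration-response up to 50 uM.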
# Sequence of mouse Cholecystokinin, CCK1 Receptor (CCKA), Cckar (gene 12425) (O08786 whole entry, looked up): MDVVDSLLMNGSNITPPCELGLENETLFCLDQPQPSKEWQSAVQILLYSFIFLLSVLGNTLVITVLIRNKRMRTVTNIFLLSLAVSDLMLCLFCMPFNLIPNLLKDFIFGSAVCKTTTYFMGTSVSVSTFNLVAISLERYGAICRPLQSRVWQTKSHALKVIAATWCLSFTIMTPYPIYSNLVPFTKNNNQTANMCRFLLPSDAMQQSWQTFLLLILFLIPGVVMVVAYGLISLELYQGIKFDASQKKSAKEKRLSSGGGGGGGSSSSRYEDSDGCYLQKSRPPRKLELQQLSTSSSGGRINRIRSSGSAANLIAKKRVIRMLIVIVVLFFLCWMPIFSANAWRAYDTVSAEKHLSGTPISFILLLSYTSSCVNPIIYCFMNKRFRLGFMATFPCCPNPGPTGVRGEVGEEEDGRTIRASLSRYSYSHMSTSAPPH
SMILES,outcome,AC50
O=C(O)Cc1cc(I)c(Oc2cc(I)c(O)c(I)c2)c(I)c1,inactive,
CCC(=C(c1ccc(O)cc1)c1ccc(OCCN(C)C)cc1)c1ccccc1,,0.808 µM (active)
CCCOc1sc(C(=O)N2CCC(c3cc(CN)ccc3F)CC2)c(C)c1Br,,27.1 µM (active)
NC(=O)N1C(=O)C(C(=O)c2cc(Cl)cs2)c2cc(F)c(Cl)cc21 (configuration not stated),inactive,
ClC1=C(Cl)C(Cl)(Cl)C(Cl)=C1Cl,inactive,

# Target: rat Serotonin, 5-Hydroxytryptamine Receptor 1 (5HT1), Non-Selective Binding, Htr1a (gene 24473) (UniProt P19327)
# Test: NVS_GPCR_r5HT1_NonSelective: NovaScreen (NVS) G Protein-Coupled Receptor Assay for rat Serotonin, 5-Hydroxytryptamine Receptor 1 (5HT1), Non-Selective Binding (AID 2283286)
# Outline: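 Rat cortical membranes, radioligand displacement, 1 h incubation, read by filter scintillation. Primary screen in duplicate at 25 uM. Hits (e.g. ≥30% inhibition) went to concentration-response up to 50 uM, fitted as loss of binding versus DMSO.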
# Sequence of rat Serotonin, 5-Hydroxytryptamine Receptor 1 (5HT1), Non-Selective Binding, Htr1a (gene 24473) (P19327 whole entry, looked up): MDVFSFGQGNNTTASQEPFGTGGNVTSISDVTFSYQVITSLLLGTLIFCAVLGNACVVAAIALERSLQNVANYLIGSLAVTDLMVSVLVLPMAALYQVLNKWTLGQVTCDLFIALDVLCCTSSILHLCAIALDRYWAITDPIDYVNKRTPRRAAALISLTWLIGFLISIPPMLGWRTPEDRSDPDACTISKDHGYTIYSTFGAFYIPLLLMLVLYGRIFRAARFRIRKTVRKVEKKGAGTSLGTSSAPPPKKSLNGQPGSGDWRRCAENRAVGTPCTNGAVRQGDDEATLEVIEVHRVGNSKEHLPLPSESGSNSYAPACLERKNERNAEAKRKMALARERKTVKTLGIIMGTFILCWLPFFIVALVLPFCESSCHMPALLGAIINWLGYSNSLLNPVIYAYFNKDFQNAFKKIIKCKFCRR
SMILES,AC50,outcome
CC1=C(/C=C/C(C)=C/C=C/C(C)=C/C(=O)O)C(C)(C)CCC1,4.36 µM (active),
CCCOc1sc(C(=O)N2CCC(c3cc(CN)ccc3F)CC2)c(C)c1Br,5.18 µM (active),
C=C(C)C(=O)OCCC(F)(F)C(F)(F)C(F)(F)C(F)(F)C(F)(F)C(F)(F)F,,inactive
CN1CCN(c2ccccc2/C=C2\SCCN(c3ccc(Cl)c(Cl)c3)C2=O)CC1,0.626 µM (active),

# Tested on: 5-hydroxytryptamine receptor 2C (pig)
# Test: NVS_GPCR_p5HT2C: NovaScreen (NVS) G Protein-Coupled Receptor Assay for pig Serotonin, 5-Hydroxytryptamine Receptor 2C (5HT2C) (AID 2283288)
# Description: NVS_GPCR_p5HT2C is a biochemical, single-readout assay that uses extracted gene-proteins from Pig choroid plexus membranes in a tissue-based cell-free assay. Measurements were taken 1 hour after chemical dosing in a 48-well plate.NVS_GPCR_p5HT2C is one of one assay component(s) measured or calculated from the NVS_GPCR_p5HT2C assay. It is designed to make measurements of radioligand binding, a form of binding reporter, as detected with scintillation counting signals by Filter-based radiodetection technology.Data from the assay component NVS_GPCR_p5HT2C was analyzed into 1 assay endpoint. This assay endpoint, NVS_GPCR_p5HT2C, was analyzed in the positive analysis fitting direction relative to DMSO as the negative control and baseline of activity. Using a type of binding reporter, loss-of-signal activity can be used to understand changes in the binding as they relate to the gene HTR2C. Furthermore, this assay endpoint can be referred to as a primary readout, because the performed assay has only produced 1 assay endpoint. To generalize the intended target to other relatable targets, this assay endpoint is annotated to the gpcr intended target family, where the subfamily is rhodopsin-like receptor.
# Binding assays used specific radioligands (tritiated, iodinated) with non-radioactive competitive displacement ligands in agonist or antagonist protocols (as indicated) and various reference compounds and inhibitors to titrate specific binding to receptors and transporters. Most enzyme assays (CYPs, kinases, phosphatases, proteases, HDACs) used recombinant protein and specific substrates (fluorescence mostly, some colorimetric and radioactive) and inhibitors, followed by a biochemical separation of substrate and product. All assays for the biochemical HTS were initially run in duplicate at a single concentration (10 uM for CYP450 assays and 25 uM for all others). […] Each assay was run with positive and negative controls, and concurrent controls on every plate. The follow-up (secondary) screen tested active chemical-pairs in concentration series, as well as a few additional assays not tested in the primary screen, some selected negative inactives, and several cases re-run in the concentration series for confirmatory purposes.
SMILES,outcome,AC50
CCCOC(=O)c1ccc(O)cc1,inactive,
Cc1cc(CCN2CCN(c3nsc4ccccc34)CC2)cc2c1NC(=O)CC2(C)C,,0.00247 µM (active)
CCN(CC)CCNc1ccc(CNC=O)c2sc3ccc(OC)cc3c(=O)c12,,13.5 µM (active)
Oc1cc2ccccc2c2ccccc12,,0.848 µM (active)
CCCOc1sc(C(=O)N2CCC(c3cc(CN)ccc3F)CC2)c(C)c1Br,,16.6 µM (active)
CC(=O)NC1(c2cccc(F)c2)CCN(CC[C@@]2(c3ccc(Cl)c(Cl)c3)CN(c3ccccc3)C(=O)CO2)CC1,,3.53 µM (active)
O=[N+]([O-])c1ccc(O)cc1,inactive,
CN1CCN(c2ccccc2/C=C2\SCCN(c3ccc(Cl)c(Cl)c3)C2=O)CC1,,0.748 µM (active)
NC(=O)N1C(=O)C(C(=O)c2cc(Cl)cs2)c2cc(F)c(Cl)cc21 (configuration not stated),inactive,
